Measured values taken from the supplement of paper PMC8007513.
Structures can show the parent of a compound that is named as a salt. ± gives the standard error. About 75 (6%) of roughly 1,300 compounds showed an effect of 50% or more. This excerpt belongs to a sample that is enriched for strong results.

Test system: Trichoderma virens ATCC 9645
Experiment: growth yield (OD600) relative to untreated control; higher = less growth inhibition
Details: compound concentration: 100 uM
Outline: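 Trichoderma virens ATCC 9645 spores, from potato dextrose agar plates grown for 7 days, were brought to 15,000 spores ml^−1 in potato dextrose broth and dispensed as 100 μl aliquots into 96-well plates. Each aliquot received library compounds at 100 μM final, with or without a biocide at 200 ng ml^−1, before growth at 30 °C and OD600 readings on a BioTek EL800 at 40 h and 72 h. Growth is expressed relative to the control containing neither agent and represents means of duplicate screens.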

SMILES	growth yield (40 h)	growth yield (72 h)
Oc1c(Cl)cc(Cl)c(Cl)c1Cc1c(O)c(Cl)cc(Cl)c1Cl [Hexachlorophene]	25.3 ± 2.1%	98.9 ± 5.8%
Cc1cc(=O)oc2cc(O)ccc12 [Hymecromone]	101 ± 0.32%	97.01 ± 0.94%
CO[C@H]1/C=C/O[C@@]2(C)Oc3c(C)c(O)c4c(O)c(c(/C=N/N5CCN(C6CCCC6)CC5)c(O)c4c3C2=O)NC(=O)/C(C)=C\C=C\[C@H](C)[C@H](O)[C@@H](C)[C@@H](O)[C@@H](C)[C@H](OC(C)=O)[C@@H]1C [Rifapentine]	84.5%	94%
COC(=O)CCc1ccc(OCC(O)CNC(C)C)cc1 (stereo not given) [Esmolol hydrochloride]	105 ± 4.6%	100 ± 1.5%
CCC(C)n1ncn(-c2ccc(N3CCN(c4ccc(OCC5COC(Cn6cncn6)(c6ccc(Cl)cc6Cl)O5)cc4)CC3)cc2)c1=O (stereo not given) [Itraconazole]	4.77 ± 2.2%	13.2%
CC[C@]12CCCN3CCc4c(n(c5ccccc45)[C@@](O)(C(=O)OC)C1)[C@@H]32 [Vincamine]	97.37 ± 0.16%	95.3 ± 1.4%
CCOC1O[C@H]([C@@H](COCc2ccccc2)OCc2ccccc2)[C@H](OCc2ccccc2)[C@H]1O (stereo partly drawn) [Tribenoside]	90.2 ± 6%	87.2 ± 6.2%
O=C(O)CCNC(=O)c1ccc(/N=N/c2ccc(O)c(C(=O)O)c2)cc1 [Balsalazide Sodium]	107 ± 1.4%	101.9 ± 0.84%
O=C(Nc1ccc([N+](=O)[O-])cc1Cl)c1cc(Cl)ccc1O [Niclosamide]	96.1 ± 0.16%	96.59 ± 0.1%
CCCSc1ccc2[nH]c(NC(=O)OC)nc2c1 [Albendazole]	73.2 ± 3.6%	84.3 ± 5.5%
CCN(CC)CCOc1ccc(C(=C(Cl)c2ccccc2)c2ccccc2)cc1 [Clomiphene citrate (Z,E)]	1.75 ± 1.1%	2.2 ± 0.1%
CN1CCC(=C2c3ccccc3CCc3cccnc32)CC1 [Azatadine maleate]	107 ± 7.9%	104 ± 4.2%
CCC(C)(C)c1ccc(CC(C)CN2C[C@@H](C)O[C@@H](C)C2)cc1 (stereo partly drawn) [Amorolfine hydrochloride]	4.45 ± 0.32%	2.94 ± 0.21%
CC(=O)OCC(=O)[C@@]1(O)[C@H](C)C[C@H]2[C@@H]3CCC4=CC(=O)C=C[C@]4(C)[C@@]3(F)[C@@H](O)C[C@@]21C [Dexamethasone acetate]	102 ± 4%	103 ± 3.7%
COc1ccccc1N1CCN(CC(O)COc2cccc3ccccc23)CC1 (stereo not drawn) [Naftopidil dihydrochloride]	97.4 ± 1.1%	110.22 ± 0.1%
CC[C@H]1OC(=O)[C@H](C)[C@@H](O[C@H]2C[C@@](C)(OC)[C@@H](O)[C@H](C)O2)[C@H](C)[C@@H](O[C@@H]2O[C@H](C)C[C@H](N(C)C)[C@H]2O)[C@](C)(O)C[C@@H](C)/C(=N\OCOCCOC)[C@H](C)[C@@H](O)[C@]1(C)O [Roxithromycin]	97.85 ± 0.64%	96.7 ± 1.5%
CC(=O)CC(c1ccccc1)c1c(O)c2ccccc2oc1=O (stereo not drawn) [Warfarin]	90.9 ± 3.5%	89.1 ± 4%
COc1ccc(OC)c(C(O)CNC(=O)CN)c1 (stereo not given) [Midodrine hydrochloride]	101.8 ± 0.16%	105 ± 0.73%
OC(CCN1CCCCC1)(c1ccccc1)C1CC2C=CC1C2 (stereo not drawn) [Biperiden hydrochloride]	104 ± 2.9%	105 ± 1.9%
CN(C)CCN(Cc1ccccc1)c1ccccn1 [Tripelennamine hydrochloride]	107 ± 1.4%	100 ± 1.6%
CCCCNc1ccc(C(=O)OCCN(C)C)cc1	99.752 ± 2.2e-14%	102 ± 3.4%
Cc1scc2c1N(C(=O)CN1CCN(C)CC1)c1ccccc1NC2=O [Telenzepine dihydrochloride]	99.75 ± 0.32%	103 ± 1.1%

SMILES	growth yield (40 h)	growth yield (72 h)
CN[C@@H]1[C@H](O[C@H]2[C@H](O[C@H]3[C@H](O)[C@@H](O)[C@H](N=C(N)N)[C@@H](O)[C@@H]3N=C(N)N)O[C@@H](C)[C@]2(O)C=O)O[C@@H](CO)[C@H](O)[C@H]1O [Streptomycin sulfate]	103 ± 1.3%	104.35 ± 0.1%
CN(C)/N=N/c1[nH]cnc1C(N)=O [Dacarbazine]	95.6 ± 1.9%	98 ± 3.4%
COc1cc2nc(N(C)CCCNC(=O)C3CCCO3)nc(N)c2cc1OC (stereo not given) [Alfuzosin hydrochloride]	104.7 ± 0.79%	105 ± 3.6%
CN(C)CCN1C(=O)c2ccccc2N(C)c2ccccc21 [Dibenzepine hydrochloride]	101 ± 1.8%	105 ± 3%
CN(C)[C@@H]1C(O)=C(C(N)=O)C(=O)[C@@]2(O)C(O)=C3C(=O)c4c(O)cccc4[C@@](C)(O)[C@H]3C[C@@H]12 [Tetracycline hydrochloride]	95.9%	76.2 ± 15%
CCCCOc1ccc(CC(=O)NO)cc1 [Bufexamac]	94.2 ± 1.1%	88.1 ± 2.9%
CC(COc1ccccc1)N(CCCl)Cc1ccccc1 (stereo not given) [Phenoxybenzamine hydrochloride]	104 ± 4.6%	103 ± 4.2%
COc1cc(C)nc(-n2nc(C)cc2OC)n1 [Epirizole]	111 ± 3.8%	109 ± 3.8%
O=C1C(O)=C([C@H]2CC[C@H](c3ccc(Cl)cc3)CC2)C(=O)c2ccccc21 [Atovaquone]	95.1 ± 4.3%	97.4 ± 1.6%
CC(=O)N1CCN(c2ccc(OCC3COC(Cn4ccnc4)(c4ccc(Cl)cc4Cl)O3)cc2)CC1 (stereo not given) [Ketoconazole]	2.22 ± 1.3%	1.68 ± 0.84%
COc1cc([S+](C)[O-])ccc1-c1nc2cccnc2[nH]1 (stereo not given) [Sulmazole]	99.4 ± 2.2%	98 ± 1.7%
COc1ccc(C(=O)NCc2ccc(OCCN(C)C)cc2)cc1OC [Itopride]	105 ± 5.7%	105 ± 3.7%
CSc1ccc2c(c1)C(N1CCN(C)CC1)Cc1ccccc1S2 (stereo not given) [Methiothepin maleate]	43.5 ± 3.5%	75.4 ± 3.2%
OCCN1C[C@H](O)[C@@H](O)[C@H](O)[C@H]1CO [Miglitol]	101 ± 3%	103 ± 3.1%
CC(=O)OC[C@H]1O[C@@H]([S-])[C@H](OC(C)=O)[C@@H](OC(C)=O)[C@@H]1OC(C)=O.CCP(CC)CC.[Au+] [Auranofin]	25.6 ± 2.1%	33 ± 2%
CNCC(O)c1ccc(OC(=O)C(C)(C)C)c(OC(=O)C(C)(C)C)c1 (stereo not drawn) [Dipivefrin hydrochloride]	99.28 ± 0.79%	100.2 ± 0.94%
O=c1[nH]c(=O)n([C@H]2C[C@H](O)[C@@H](CO)O2)cc1I [Idoxuridine]	102 ± 3.8%	99.4 ± 3.1%
CN(C)CCn1nnnc1SCC1=C(C(=O)O)N2C(=O)[C@@H](NC(=O)Cc3csc(N)n3)[C@H]2SC1 [Cefotiam hydrochloride]	102 ± 1.4%	102.2 ± 0.73%
O=C(Cn1ccnc1[N+](=O)[O-])NCCO [Etanidazole]	101 ± 2.2%	98 ± 1.9%
C=C(NC(=O)C(=C)NC(=O)c1csc(C2=N[C@@H]3c4csc(n4)[C@H]4NC(=O)c5csc(n5)[C@H]([C@](C)(O)[C@@H](C)O)NC(=O)[C@H]5CSC(=N5)/C(=C/C)NC(=O)[C@H]([C@@H](C)O)NC(=O)c5csc(n5)[C@]3(CC2)NC(=O)[C@H](C)NC(=O)C(=C)NC(=O)[C@H](C)NC(=O)[C@H]([C@@H](C)CC)N[C@@H]2C=Cc3c([C@H](C)O)cc(nc3[C@H]2O)C(=O)O[C@@H]4C)n1)C(N)=O [Thiostrepton]	96.6 ± 2.9%	99 ± 2.1%
O=C(O)/C=C/c1ccc(Cn2ccnc2)cc1 [Ozagrel hydrochloride]	110 ± 9.5%	106 ± 5.1%
CC[C@H]1OC(=O)C[C@@H](O)[C@H](C)[C@@H](O[C@@H]2O[C@H](C)[C@@H](O[C@H]3C[C@@](C)(O)[C@@H](O)[C@H](C)O3)[C@H](N(C)C)[C@H]2O)[C@@H](CC=O)C[C@@H](C)C(=O)/C=C/C(C)=C/[C@@H]1CO[C@@H]1O[C@H](C)[C@@H](O)[C@@H](OC)[C@H]1OC [Tylosin]	95.94 ± 0.32%	94.2 ± 1.9%

SMILES	growth yield (40 h)	growth yield (72 h)
CC1=C(C(=O)O)N2C(=O)[C@@H](NC(=O)[C@H](N)c3ccc(O)cc3)[C@H]2SC1 [Cefadroxil]	104 ± 8.9%	106 ± 9.1%
O=C1c2cccc(O)c2C(=O)c2c(O)cccc21 [1,8-Dihydroxyanthraquinone]	85.8 ± 11%	87.2 ± 8.7%
CCOC(=O)[C@H](CCc1ccccc1)N[C@@H](C)C(=O)N1Cc2ccccc2C[C@H]1C(=O)O [Quinapril hydrochloride]	98.8 ± 3.8%	98.1 ± 1.1%
COC(=O)C1=C(C)NC(C)=C(C(=O)OC)C1c1ccccc1[N+](=O)[O-] [Nifedipine]	44.2 ± 1.3%	53.1 ± 1.1%
CCCN(CCC)CCc1cccc2c1CC(=O)N2 [Ropinirole hydrochloride]	99.43 ± 0.64%	103 ± 1.1%
CC[C@H](C)C(=O)O[C@H]1CCC=C2C=C[C@H](C)[C@H](CC[C@@H]3C[C@@H](O)CC(=O)O3)[C@H]21 [Mevastatin]	103 ± 7.6%	96.2 ± 6.6%
COc1c2occc2c(OC)c2c(=O)cc(C)oc12 [Khellin]	97.7 ± 1.8%	95.1 ± 5.1%
OC(Cn1cncn1)(Cn1cncn1)c1ccc(F)cc1F [Fluconazole]	55.1 ± 1.8%	61.14 ± 0.52%
C#Cc1cccc(Nc2ncnc3cc(OCCOC)c(OCCOC)cc23)c1 [Erlotinib]	108%	105%
CC(C)NCC(O)c1ccc2ccccc2c1 (stereo not given) [Pronethalol hydrochloride]	98.6 ± 2.1%	99.3 ± 2%
CCOC(=O)/C=C(C)/C=C/C=C(C)/C=C/c1c(C)cc(OC)c(C)c1C [Etretinate]	110 ± 6.3%	107 ± 5.5%
NC[C@H]1CC[C@H](C(=O)O)CC1 [Tranexamic acid]	99.75 ± 0.64%	102.2 ± 0.73%
CN(Cc1ccc(C(C)(C)C)cc1)Cc1cccc2ccccc12 [Butenafine Hydrochloride]	2.06 ± 1.4%	1.99 ± 1.1%
O=C1c2c(O)ccc(O)c2C(=O)c2c(NCCNCCO)ccc(NCCNCCO)c21 [Mitoxantrone dihydrochloride]	2.86 ± 2.9%	0.21 ± 0.21%
C=CC[N@@+]12CC[C@@]34c5ccccc5N5/C=C6/[C@H]7C[C@H]8[C@@]9(CC[N@@+]8(CC=C)C/C7=C/CO)c7ccccc7N(/C=C(/[C@@H](C[C@@H]31)/C(=C\CO)C2)[C@H]54)[C@@H]69 [Alcuronium chloride]	66.1 ± 7.6%	65.8 ± 5.3%
C/C(=C(\CCOP(=O)(O)O)SC(=O)c1ccccc1)N(C=O)Cc1cnc(C)nc1N [Benfotiamine]	99.75 ± 0.64%	96.38 ± 0.1%
Clc1ccc(CO/N=C(\Cn2ccnc2)c2ccc(Cl)cc2Cl)c(Cl)c1 [Oxiconazole Nitrate]	1.59 ± 1.6%	0.839 ± 0.84%
CCOC(=O)C1=C(C)NC(C)=C(C(=O)OC)C1c1cccc([N+](=O)[O-])c1 (stereo not given) [Nitrendipine]	85.6 ± 1.1%	89.9 ± 3.7%
N=C(NCCCCCCNC(=N)NC(=N)Nc1ccc(Cl)cc1)NC(=N)Nc1ccc(Cl)cc1 [Chlorhexidine]	2.7 ± 1.4%	2.31 ± 0.84%
CCOc1ccccc1OCC1CNCCO1 (stereo not given) [Viloxazine hydrochloride]	99.6 ± 1.8%	96.4 ± 1.4%
CCN(CC)C(=S)SSC(=S)N(CC)CC [Disulfiram]	27.2 ± 17%	67.8 ± 12%
